PubChem BioAssay AID2107 (National Center for Advancing Translational Sciences (NCATS), 2009)
In all, about 240,000 compounds went through this assay and about 20 (0.008%) were called active. Inconclusive results (about 1%) are left out. Calls come from the whole dose curve; as a rule, active = well fitted inhibition curve with a large enough effect; inconclusive = small, poorly fitted or top-dose-only effect, or effect the other way; inactive = flat fitted curve, though single readings scatter. Only a sample is shown.

Biological target: Alpha-galactosidase A (Homo sapiens) (UniProt P06280)
Sequence (P06280 32-429 limits assumed): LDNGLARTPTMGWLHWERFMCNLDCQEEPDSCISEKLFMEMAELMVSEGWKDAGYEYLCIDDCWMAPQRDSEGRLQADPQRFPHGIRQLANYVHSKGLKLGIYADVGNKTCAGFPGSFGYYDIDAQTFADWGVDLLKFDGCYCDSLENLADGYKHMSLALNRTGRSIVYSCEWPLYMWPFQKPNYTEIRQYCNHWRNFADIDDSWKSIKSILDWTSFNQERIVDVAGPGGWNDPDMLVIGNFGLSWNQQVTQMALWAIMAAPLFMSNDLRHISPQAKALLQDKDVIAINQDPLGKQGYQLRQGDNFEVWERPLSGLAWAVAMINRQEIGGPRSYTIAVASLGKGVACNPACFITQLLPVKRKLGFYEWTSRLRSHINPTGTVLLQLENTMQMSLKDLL
Assay: qHTS Assay for Inhibitors and Activators of Human alpha-Galactosidase From Spleen Homogenate;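 note: 0% = enzyme with vehicle and -100% = no enzyme basal signal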
Settings: 4MU-alpha-Gal fluorescence, 40 min; series mostly up to 80 µM; activity change, negative = inhibition: at the top concentration
Text: NIH Chemical Genomics Center [NCGC] NIH Molecular Libraries Probe Production Centers Network [MLPCN] MLPCN Grant: R03 MH084842-01 Assay Submitter (PI): Wei Zheng NCGC Assay Overview: Alpha-galactosidase is a homodimeric glycoprotein that hydrolyzes the terminal alpha-galactosyl moieties from glycolipids and glycoproteins. Deficiency of this enzyme results in Fabry Disease with progressive accumulation of globotriaosylceramide and other glycosphingolipids in vascular endothelial cells that causes renal failure, myocardial infarction and stroke, and premature death in patients. It has been reported that the improper folding and trafficking of alpha-galactosidase resulting from genetic mutations may account for a significant number of Fabry patients. […] We optimized this alpha-galactosidase assay in 1536-well plate format for identification of novel small molecule inhibitors or activators with structures other than the sugar analogs in order to develop new pharmacological chaperones. In particular, this assay is directed towards discovering compounds active in more natural setting, tissue homogenate, that may have been missed by screens of the purified enzyme under more stringent conditions.
NCGC Assay Protocol Summary: This is a fluorogenic enzyme assay with 4-methylumbelliferyl-alpha-D-galactopyranoside as the substrate and human spleen homogenate containing alpha-galactosidase as the enzyme preparation. Upon hydrolysis of this fluorogenic substrate, the resulting product, 4-methylumbelliferone (which excites at 365 nm and emits at 440 nm) can be detected by a fluorescence plate reader. Data were normalized to the controls for basal activity (without enzyme) and 100% activity (with enzyme). The AC50 values were determined from concentration-response data modeled with the standard Hill equation. Assay buffer: 50 mM citric acid (titrated with potassium phosphate to pH 5.0), 0.01% Tween-20 (pH 5.0 is an optimal condition for this enzyme assay) 1536-well assay protocol for the alpha-galactosidase from human spleen homogenate: (1) Add 2 ul/well spleen homogenate (1 ug) (2) Add 23 nL compounds in DMSO solution. The final titration was 0.5 nM to 58 uM. (3) Add 2 ul of substrate (1 mM final) (4) Incubate at 37C for 40 min (5) Add 2 ul stop solution (1M NaOH and 1M Glycine mixture, pH 10) (6) Detect the assay plate in a ViewLux plate reader (PerkinElmer) with Ex=365 nm and Em=440nm. Keywords: Alpha-galactosidase, Fabry Disease, pharmacological chaperone, chaperone therapy, high throughput screening, alpha- galactosidase inhibitor, MLSMR, MLSCN, NIH Roadmap, qHTS and NCGC

Activity change, negative = inhibition, inactive:
CSc1ccc(S(=O)(=O)Nc2cccc(F)c2)cc1 3.92%
COC(=O)c1ccc(C(NC(=O)OCc2ccccc2)/C(F)=C/[C@@H](C)C(=O)O)cc1 (stereo not given in full) -4.12%
Cc1ccc(-c2csc(N(Cc3ccco3)C(=O)c3cccs3)n2)cc1 2.51%
O=C(Nc1cc(C(=O)Nc2ccc(S(=O)(=O)O)cc2)cc(C(=O)Nc2ccc(S(=O)(=O)O)cc2)c1)Nc1cc(C(=O)Nc2ccc(S(=O)(=O)O)cc2)cc(C(=O)Nc2ccc(S(=O)(=O)O)cc2)c1 3.78%
Cc1ccccc1OCCC(=O)OCC(=O)NC(C)c1ccccc1 (stereo not given) 1.89%
CC[C@H](C)[C@H](NC(=O)[C@H](Cc1ccc(O)cc1)NC(=O)[C@@H](NC(=O)[C@H](CCCN=C(N)N)NC(=O)[C@@H](N)CC(=O)O)C(C)C)C(=O)N[C@@H](Cc1cnc[nH]1)C(=O)N1CCC[C@H]1C(=O)N[C@@H](Cc1ccccc1)C(=O)O -0.483%
CC(=O)Nc1ccc(S(=O)(=O)N2N=NC3C2C2CC4C3(CN(C(=O)OC(C)(C)C)S4(=O)=O)O2)cc1 (stereo not given) -1.71%
CSCCC(NC(=O)c1cc([N+](=O)[O-])cc([N+](=O)[O-])c1)c1nc2ccccc2[nH]1 (stereo not given) 18.7%
CCOc1c2ccc(C(=O)NC3CCCc4ccccc43)cc2nn1CC (stereo not given) 5.93%
Cc1cc(C)c(NC(=O)C[N+](C)(C)CC(O)COc2cccc3ccccc23)c(C)c1 (stereo not given) -14%
CCOC(=O)Cc1csc(SCc2cc(=O)oc3cc(O)ccc23)n1 9.37%
CC1(C)CC(=O)c2cnc3nc4ccccc4n3c2C1 7.68%
COCC1CCCN(Cc2cn[nH]c2-c2cc3ccccc3o2)C1 (stereo not given) -8.79%
Cc1cc(Cl)ccc1C(=O)C1CCCN(C(=O)CCN2CCCO2)C1 (stereo not given) -13%
CC(C)Cn1c(N)c(C(=O)COC(=O)CN2C(=O)C3CC=CCC3C2=O)c(=O)n(C)c1=O (stereo not given) 1.23%
O=C(NNc1ccccc1Cl)C(O)(c1cccc(C(F)(F)F)c1)c1cccc(C(F)(F)F)c1 -3.52%
O=C(NCc1ccccn1)[C@]1(C(F)(F)F)C[C@H](CCc2ccccc2)CCCO1 2.9%
Cc1cccc(C)c1N1CCN(S(=O)(=O)N2CCCCC2)CC1 5.18%
Cc1cccc2nc(CSc3nc4[nH]ncc4c(=O)n3-c3cccc(Cl)c3)cc(=O)n12 5.01%
N#Cc1ncc(C(F)(F)F)cc1Oc1cccnc1 -18%
CNC(=O)[C@]1(C(F)(F)F)C[C@H](CCc2ccccc2)CCCO1 -17.7%
COc1ccc(C[C@H](C(=O)O)N2C(=O)c3ccc(C(=O)O)cc3C2=O)cc1 -9.39%
Cc1ccccc1N(C(=O)Cc1cccs1)C(C(=O)NC1CCCCC1)c1cn(C)nc1C (stereo not given) -4.95%
C[C@@H]1O[C@@H](OC[C@H]2O[C@@H](Oc3cc(O)c4c(c3)O[C@H](c3ccc(O)c(O)c3)CC4=O)[C@H](O)[C@@H](O)[C@@H]2O)[C@H](O)[C@H](O)[C@H]1O 3.44%
CCOC(=O)C1CCN(c2c(Nc3cc(C)cc(C)c3)c(=O)c2=O)CC1 -0.907%
NC(=O)NC(=O)CSc1nc2cc([N+](=O)[O-])ccc2n1-c1cccc(C(F)(F)F)c1 -1.63%
C[C@H]1CCC[C@@]2(C)CCCC[C@]12O 2.2%
C=C1CCN(C(CC(C)C)C(=O)NCc2cc(OC)c(OC)c(OC)c2)S(=O)(=O)c2ccccc21 (stereo not given) -16.2%
COc1ccc(C2/C=C\CN(Cc3ccco3)C(C)C(=O)N2Cc2ccc(F)cc2)cc1 (stereo not given) 4.4%
COc1cc(C2OC(c3cc(OC)c(OC)c(OC)c3)C(C)C2C)cc(OC)c1OC (stereo not given) 5.9%
COc1ccc(CN(C(=O)CSc2nnc(-c3ccc(OC)c(OC)c3)o2)c2ccc(F)cc2)cc1 10%
C=CCC(C)(O)c1ccco1 (stereo not given) -6.7%
CCCCCNC(=O)c1cccnc1SCC(=O)Nc1ccccc1OC -4.08%
CC1(C)CC(N2CCN(C(c3ccccc3)c3ccccc3)CC2)=CC(=[N+]2CCCCC2)C1 3.27%
COc1ccccc1C(=O)N1CCN=C1SCc1cccnc1 0.71%
O=C(NCCCn1ccnc1)c1cc(-c2ccccc2)on1 -0.698%
C=C(C)C1CC=C(C)C(O)C1 (stereo not given)
C=CCN1c2ccccc2[C@]23C[C@@H](C(=O)OC)N(S(=O)(=O)c4ccc([N+](=O)[O-])cc4)C2=NC(C(=O)OC)=C(C(=O)OC)[C@H]13 -4.05% [at 17.5 µM]
[O-][n+]1onc2c1CCc1[nH]c(-c3ccccc3)nc1-2 1.23%
CC(=O)CC(c1ccccc1)C1C(=O)Oc2ccccc2C1=O (stereo not given) -10.1%
Cc1nn(C)c(C(=O)NNC(=S)NC2CCCCC2)c1Cl 2.34%
NCCCCC(N)C(=O)O (stereo not given) 2.41%
Cn1c(SCC(=O)N/N=C/c2ccc(O)c(O)c2)nc2ccccc21 3.66%
O=c1cc(-c2ccc(O)cc2)oc2c([C@@H]3O[C@H](CO)[C@@H](O)[C@H](O)[C@H]3O)c(O)cc(O)c12 -17.6%
CCN(CC)c1ccc(/C=N/NC(=O)c2cnccn2)c(O)c1 -14.2%
O=C(NCCCO)/C(=C\C=C\c1ccccc1)NC(=O)c1ccccc1Cl 1.56%
COc1ccc(/C=N/Nc2ncnc3sc4c(c23)CCCC4)cc1O 4.96%
COc1ccccc1C1C(C#N)=C(N)Oc2c1c(-c1ccccc1)nn2-c1ccccc1 (stereo not given) 6.59%
CC[C@H](C)[C@H](NC(=O)[C@@H](N)CCC(=O)O)C(=O)N[C@@H](CC(C)C)C(=O)N[C@@H](CC(=O)O)C(=O)N[C@H](C(=O)N1CCC[C@H]1C(=O)N[C@@H](CO)C(=O)N[C@H](C(=O)O)[C@@H](C)O)C(C)C -4.11%
C[C@]1(C(=O)NCCc2c[nH]c3ccccc23)C=C[C@@H](Cc2ccccc2)N1C(=O)c1ccccc1
CCC1(CC)C(=O)C2=C3C1[C@H](C(=O)OC)C=C(C(=O)OC)C[C@H]3[C@H]1C(=O)N(Cc3ccccc3)C(=O)[C@H]1[C@H]2C (stereo not given in full) 6.6%
COc1ccc2c3c1O[C@H]1C[C@@H](O)C=C[C@@]31CCN(C)C2
OCCNCc1cccc(OCc2ccccc2Cl)c1 -3.03%
CC1=NN(C(=O)c2ccc(Br)cc2)C(O)(c2ccccc2)C1 (stereo not given) 6.29%
Cc1ccc(-c2nn(CC(C)(C)C)c3ncnc(N)c23)cc1 -4.25%
COc1ccc(-c2c(C)cc3oc(=O)cc(-c4ccccc4)c3c2C)cc1OC 1.37% [at 119 µM]
COC(=O)Cc1csc(/N=C/c2c(O)n(-c3cccc(C(F)(F)F)c3)c(=O)c3ccccc23)n1 3.19%
C/C(CCN1CCCCc2nc(C)c(C)cc21)=N\O[C@@H](C)c1cn([C@@H]2COC[C@@H]2O)nn1 2.02% [at 17.5 µM]
Cc1nc(C(=O)NCc2ccccc2)sc1C1(C)CC(c2cccnc2)=NO1 (stereo not given) 10.3%
CCOC(=O)c1cc(C)nc(S(C)(=O)=O)c1C#N 7.86%
Cc1cc2oc(=O)cc(-c3ccccc3)c2c(C)c1/C=C/c1ccc(F)cc1 10.4% [at 119 µM]
CCOc1ccc(NC(=O)COc2ccc(C(=O)NC3CCCc4ccccc43)cc2OC)cc1 (stereo not given) 8.14%
O=C(COC(=O)c1ccc(Cl)nc1)NCc1ccc2c(c1)OCO2 1.1%
COc1cc(OC)c2c(C)cc(=O)oc2c1C(CCN1CCCCC1)c1ccc(N(C)C)cc1 (stereo not given) -6.87%
COCCCNC(=S)NCCNc1nc2cc(C)c(C)cc2cc1C#N 10.9%
O=C(O)c1ccc(/C=C2/SC(=S)N(c3cccc(C(F)(F)F)c3)C2=O)cc1 5.07%
CCO[C@@H]1OC(C(=O)NCc2nc3ccccc3[nH]2)=C[C@H](C2CCCCC2)[C@H]1CCCO 2.53%
C=CCCN(C(Cc1ccccc1)C(=O)OC)S(=O)(=O)c1cc(Br)ccc1Br (stereo not given) 0.915%
COc1ccc(CN2CCC(=O)c3ccccc3S2(=O)=O)cc1 -16.2%
CCOC(=O)C1=C(C)NC2=C(C(=O)CC(C)(C)C2)C1c1ccsc1 (stereo not given) 12.5%
O=C(NCC1CC1)C1(C(F)(F)F)C/C(=C\CCO)CCCO1 (stereo not given) 6.89%
Cc1scc(C(=O)NNC(=S)NCC(C)C)c1C 1.16%
CCCN1CCC(=O)N(C(CSc2ccc(C)cc2)Cc2ccccc2)CC1 (stereo not given) -1.75%
Cc1cc(C(=O)OCC(=O)N2c3ccccc3NC(=O)C2(C)C)c(C)n1-c1ccccc1 13.9%
O=C1/C(=C\c2ccccc2Cl)SC(=S)N1CCC(=O)N1CCCc2ccccc21 0.217%
COc1cccc(N(C(=O)c2ccn[nH]2)C2(C(=O)Nc3c(C)cccc3C)CCCCC2)c1 1.18%
OCC1(Cc2ccccc2C(F)(F)F)CCN(Cc2cccc3cnccc23)CC1 20.6%
C=C1/C(=C\C=C2\CCCC3(C)C2CCC3C(C)/C=C/C(O)C2CC2)CC(O)CC1O (stereo not given) -8.26%
Cc1noc(C)c1-c1ccc2ncnc(NCc3ccc4[nH]ccc4c3)c2c1 6.61%
CC(=O)OCC(NC(=O)C(Cc1ccccc1)NC(=O)OC(C)(C)C)C1OC(n2ccc(=O)[nH]c2=O)C(OC(C)=O)C1OC(C)=O (stereo not given) 10.3%
COc1ccc(C2CC(O)(c3ccccc3)Oc3cc(C)cc(C)c32)cc1 (stereo not given) 4.13%
Cn1c(N)c(C(=O)COC(=O)/C=C/c2ccc(OC(F)F)cc2)c(=O)n(C)c1=O 5.56%
COc1ccc(Br)cc1C1C2C=CCC(C)C2C(=O)N1Cc1ccccc1 (stereo not given) -6.92%
N#CC1=C(N)Oc2c(ccc3cccnc23)C1c1ccncc1 (stereo not given) 0.687%
COC(=O)C1(C(C)=O)CC2=CC[C@H]3C(=O)N(c4ccccc4)C(=O)[C@H]3[C@@H]2Cc2ccccc2[C@@H]1C[N+](=O)[O-] (stereo not given in full)
N#Cc1ccc(OCc2nnc(-c3ccc([N+](=O)[O-])cc3)o2)cc1 3.78%
CCOCCOC(=O)C(C)Oc1ccc(Oc2ncc(C(F)(F)F)cc2Cl)cc1 (stereo not given) -8.18%
CSc1ccccc1N1CCN(CCCCCC(=O)NC2CCCc3ccccc32)CC1 (stereo not given) -14.7%
Cc1cc(N(C)C)nc(Cl)n1 8.47%
Cc1cccc(NC(=S)NCCc2ccc(F)cc2)c1C -0.123%
